According to PubChem BioAssay AID624489 (Broad Institute, 2012):
Potency and affinity values are given separately. Unmarked numbers belong to inactive results.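 The calls were made as follows: active = compounds with a falling luminescence curve whose half-maximal concentration is at most twice the top valid dose; inconclusive = flat fit between -70 and -30 percent, or poor fit; inactive = the rest.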

Experiment: viability loss in MITF-independent A375 cells – cell-based, CellTiter-Glo luminescence, dry powder, set 2, counter-screen for MITF inhibitor project, dose response (AID 624489)
Details: A375 melanoma viability, CellTiter-Glo ATP luminescence, 24 h; series mostly up to 35 µM; activity change, negative = cytotoxicity: at the top concentration

Point of comparison: C=CCNC1=C(NS(=O)(=O)c2cccs2)C(=O)c2ccccc2C1=O, “activity change, negative = cytotoxicity” value -7.19%. Against it:
- O=C1C(NS(=O)(=O)c2ccc(Br)cc2)=C(N2CCN(c3ccccc3)CC2)C(=O)c2ccccc21 — higher, -6.92%
- COc1ccc(C2=C(NC(=O)c3ccc(OC)cc3-c3cccc(OC)c3)C(=O)c3ccccc3C2=O)cc1 — higher, -0.405%
- C=CCNC1=C(NC(=O)c2ccccc2)C(=O)c2ccccc2C1=O — lower, -9.93%
- C=CCNC1=C(NCC=C)C(=O)c2ccccc2C1=O — higher, -5.66%
